High-throughput results as filed in PubChem BioAssay.
A selection follows.
aSyn UTR act = Activators via SNCA 5'UTR binding, MLPCN; alpha-synuclein 5'UTR reporter, activators screen; activity score, % (tested at 7.5 µM), hits read low; 7.1% of 300,000 active; AID 1814, 2009; in the data active means activity score below about -60%
A number is an active result; i = inactive.

SMILES	aSyn UTR act
COc1ccc(/C=C2\SC(=N)N(c3nccs3)C2=O)cc1OC	i
O=C(CSc1nnc(NC(=O)c2ccc(F)cc2F)s1)NC1CC1	-69
O=C(Nc1ccc(-n2cc(Cl)cn2)cc1)c1ccncc1	-92.2
Cc1ccc(C2/C(=C(\O)c3cnn(-c4ccccc4)c3C)C(=O)C(=O)N2CCN(C)C)o1 (stereo not given)	-92
O=C(Nc1ccon1)c1ccc2c(c1)OCO2	-76
NNc1nc2c(-c3ccc(Cl)cc3)nnn2c2ccccc12	-92.2
COc1ccc2nc(NCc3cccnc3)sc2c1	-75
OC(c1cc(-c2ccc(C(F)(F)F)cc2)nc(C(F)(F)F)c1)C1CCCCN1 (stereo not given)	i
Clc1nc2ccccc2cc1-c1nnn(-c2ccccc2)n1	-160
NCCOc1ccc(C23CC4CC(CC(C4)C2)C3)cc1	i
CCOC(=O)c1cc2cc3ccccc3cc2[nH]1	-299.7
O=C(/C=C/c1ccccc1)Nc1cccnc1Oc1ccccc1F	-126
C=C1c2ccccc2NC(=S)N1Cc1ccc2c(c1)OCO2	-99
COc1ccccc1NC(=O)c1ccc([N+](=O)[O-])o1	-98
CCOc1c2ccc(C(=O)NCCc3cccs3)cc2nn1CC	-130
COc1cc(CNc2ccc3c(c2)CCC3)cc(OC)c1O	-226
COCCOCCn1c(/C=C/c2ccccc2)nc2ccccc21	-96.6
Cc1nn(CC(=O)c2ccccc2Cl)c(C)c1[N+](=O)[O-]	-176.9
Cc1ccc(C(=O)Nc2cccc(C(F)(F)F)c2)cc1NC(=O)c1ccno1	i
CCOc1ccc2nc(N3CCCC(C(=O)N4CCN(CC)CC4)C3)sc2c1 (stereo not given)	-96.3
COc1ccc(Nc2oc(-c3cccs3)nc2C#N)cc1	-171
CCO[C@@H]1OC(C(=O)NCc2nc3ccccc3[nH]2)=C[C@H](C(C)(C)C)[C@H]1CCCO	i
CCOC(=O)c1sc(NC(=O)Nc2ccc(Cl)cc2)nc1C	-175.1
COc1ccc(NC(=S)c2ccccc2)cc1	-148
COc1ccc(NC(=O)c2cc(CN3C(=O)c4ccccc4C3=O)ccc2OC)cn1	-85.9
SMILES	aSyn UTR act
Cc1ccc(N=Cc2sc(O)c3ccccc23)c(C)c1	-190
CCn1c(C)c(/C=N/Nc2nc3ccccc3s2)c2ccccc21	-170
Cc1cc(NC(=O)Nc2ccccc2F)ccc1Br	-243
CNc1nn(-c2cccc(Cl)c2)nc1N	-97.1
Cc1cccc(C(=O)NC(=O)Nc2c(C)cc(C)nc2C)c1	-147
O=[N+]([O-])c1ccc(-c2cn3c(n2)CCC3)cc1	-129
CC#CC(=O)N1CCC(n2nccc2NC(=O)c2ccc3c(c2)OCO3)CC1	-83
Cc1ccc(NC(=O)CSCc2ccco2)cc1	-130
O=C(Nc1ccc2c(c1)COC2=O)c1ccc(Cl)c(Cl)c1	-143
CCc1ccc(N2CSC3=C(C#N)C(c4cccs4)CC(=O)N3C2)cc1 (stereo not given)	-94
O=C(COc1ccccc1N1C(=O)c2ccccc2C1=O)c1ccc(Cl)cc1	-86.9
Nc1ccc(SC(F)(F)F)cc1	-70.0
O=C(CSc1ncccn1)NCc1cccc(Cl)c1	-65
Clc1ccc(Nc2ncnc3c2cnn3-c2ccccc2)cc1	-119
Cc1ccc2c(c1)c1cccc3c1n2CCN3CCC(N)=O	-171.9
O=[N+]([O-])c1ccc2nc(-c3ccccc3)oc2c1	-224
Cn1c(/C(C#N)=C(\O)c2ccc(Br)s2)nc2ccccc21	-71.9
C/C(=N\NC(=O)COc1ccccc1)c1cccs1	-85
CCC(C)NC(=O)c1ccc2c(Cl)c3c(nc2c1)CCC3 (stereo not given)	-163.9
Cn1c(-c2ccc(Cl)cc2)cnc1N	-126
Nc1cccc(-c2nc3ccccc3s2)c1	-67
O=C(/C=C/c1ccccc1)Nc1cccnc1	-143
CCOC(=O)c1cccc(OS(=O)(=O)Cc2ccccc2)c1	-63
CC(SC1=NCCS1)C(=O)Nc1nnc(-c2ccc(Cl)cc2)s1 (stereo not given)	-63
CCOC(=O)c1ccc(-c2ccc(/C=N/NC(=O)c3cncc(Br)c3)o2)cc1	-164
SMILES	aSyn UTR act
CCCCOc1ccc(-c2nnc(-c3ccncc3)o2)cc1	-124
CC1CC1c1ccc(/C=C(\C#N)C(=O)Nc2cccc(Cl)c2Cl)o1 (stereo not given)	-111
CCCCn1nnc(N(C(=O)c2cccs2)C(=O)c2cccs2)n1	-88.7
O=C(NC(=S)Nc1ccc(Br)cc1)C1CCCCC1	-68.5
CCOc1ccc(NC2=C(Cl)C(=O)N(C3CCCCC3)C2=O)cc1	-102.2
O=C(NCc1cccs1)c1cc(-c2ccc(O)cc2)on1	-157
C/C(=N\Nc1ncc(Cl)cc1Cl)c1ccc2c(c1)OCO2	-78.7
O=C(CCN1C(=O)/C(=C/c2cccs2)SC1=S)N1CCCCC1	-90
Cc1ccc(S(=O)(=O)Nc2cccc(-c3ccc(N4CCCCCC4)nn3)c2)cc1	-125
Cc1c([N+](=O)[O-])c(C(=O)Nc2ccc3c(c2)OCCO3)nn1C	-140
CC(=O)c1ccc2oc3ccccc3c(=O)c2c1	-81
Cc1ccc(-n2ncc(C(=O)Nc3cc(Cl)cc(Cl)c3)c2C2CCNCC2)cc1C	i
S=c1[nH]nc(-c2ccco2)n1/N=C/C(Cl)=C/c1ccccc1	-172
c1csc(CSc2nnc3sc4ccccc4n23)c1	-81
COc1cccc(NC(=O)c2ccn(C)n2)c1	-73
CCOC(=O)C(Nc1ccc2ccccc2c1)C(=O)OCC	-138
O=C(Nc1ccc(Cl)c([N+](=O)[O-])c1)c1ccco1	-67.1
O=C(NCCc1ccccc1)/C(=N\O)c1ccccc1	-106.7
COC(=O)c1ccc(NC(=O)Cc2ccccc2)cc1	-123
Cc1ccccc1-c1cc(-c2ccccc2O)on1	-216
Cc1c(CCC(=O)N[C@@H](C)C(=O)O)c(=O)oc2cc3oc4c(c3cc12)CCCC4	i
Cc1ccc(NC(=O)/C(Cl)=C/c2ccccc2)cc1C	-156
O=c1c2ccccc2nnn1COc1ccc(F)cc1Cl	-118
COc1ccc(C(O)(CC(C)C)C(CN2CCOCC2)c2ccccc2)cc1 (stereo not given)	i
O=C(NCCCN1CCc2ccccc2C1)Nc1ccc(Cl)cc1	-110.2
SMILES	aSyn UTR act
c1ccc(CC2CCN(C3=Nc4cccc5cccc3c45)CC2)cc1	-95
O=C(Oc1c(CN2CCOCC2)cc(Cl)c2cccnc12)c1ccc(F)cc1	i
COc1ccc(NC(=O)c2ccc3c(c2)OCCO3)cc1OC	-104
Cc1ccc(C(=O)Nc2cccc3cccnc23)cc1C	-87.0
CN(C)S(=O)(=O)Oc1cccc(C(=O)Nc2ccc(Cl)c(Cl)c2)c1	-184.7
COc1ccc(NC(=O)Nc2nc3ccccc3s2)cc1	-150
COc1ccc(Nc2nc(N)c3ccccc3n2)c(OC)c1	-198
O=[N+]([O-])c1ccc(O)c(/C=N/Nc2ncnc3c2cnn3-c2ccccc2)c1	i
Cc1c(-c2ccc(Cl)cc2)[n+](=O)c(-c2ccccc2)cn1[O-]	-118
C#CCOc1ccc(C2C3=C(COC3=O)Nc3cc4c(cc32)OCO4)cc1OC (stereo not given)	i
CCOC(=O)c1oc2nc3c(cc2c1N)CCCC3	-107
Cc1cc(/C=N/NC(=O)c2cccs2)c(C)n1-c1cnccn1	-170
O=C(Nc1ccc(Cl)c(Cl)c1)Nc1ccccc1O	-105
